The structures appear in SMILES notation.

One test relates to Vero E6 infected with SARS-CoV-2. The test is described as follows: inhibition of SARS-CoV-2 cytopathic effect; higher = more antiviral protection, active = above 15. As to conditions: 1 nM; 48 h. In general terms: Damage to the host cells serves as the signal in cytopathic effect assays.
Consider `Cc1nc(Nc2ncc(C(=O)Nc3c(C)cccc3Cl)s2)cc(N2CCN(CCO)CC2)n1` [dasatinib], for which the “inhibition of SARS-CoV-2 cytopathic effect” value (“inhibition” below) is 1.14% (inactive). For the compound `Cc1cc(O)c2c(c1)C(=O)c1cccc(O)c1C2=O` [chrysophanic-acid], the “inhibition” value was -0.27% (inactive). `CC(=O)NC[C@H]1CN(c2ccc(N3CCOCC3)c(F)c2)C(=O)O1` [linezolid]: the “inhibition” value was -5.81% (inactive). Still for that read-out and setting: with `c1coc(-c2nnc3sc(C4CCCCC4)nn23)c1` [cardionogen-1] the figure was -0.83% (inactive). Same read-out and setting: with `O=C1NC(=O)c2c1c1c3ccccc3n3c1c1c2c2ccccc2n1C1CCC3O1` the figure was 0.12% (inactive).

The same test, now with this note: 8.33 nM; 48 h.
`Cc1cc(I)ccc1Nc1c(C(=O)NOCC2CC2)cc(F)c(F)c1F`: the “inhibition” value is 5.24% (inactive). Same read-out and setting: with `c1ccc2c(-c3cnn4cc(-c5ccc(N6CCNCC6)cc5)cnc34)ccnc2c1` the figure was 4.28% (inactive); with `CCCOc1ccc(S(=O)(=O)N2CCN(CCO)CC2)cc1-c1nc2c(CCC)cn(CC)c2c(=O)[nH]1` [mirodenafil], 0.66% (inactive). For `N#CC(c1ccnc(OCc2ccc(CN3CCOCC3)cc2)n1)c1nc2ccccc2s1` (stereo not given), the “inhibition” value is 0.15% (inactive). On the same count and under the same terms, with `C[C@@H]1CN(c2c(F)c(F)c3c(=O)c(C(=O)O)cn(C4CC4)c3c2F)C[C@H](C)N1` [orbifloxacin] the figure was -2.82% (inactive); with `COCC(=O)Nc1c(I)c(C(=O)NCC(O)CO)c(I)c(C(=O)N(C)CC(O)CO)c1I` (stereo not given) [iopromide], -1.91% (inactive); with `O=C(c1ccccc1)C(O)c1ccccc1` (stereo not given) [benzoin], 0.27% (inactive). Same read-out and setting: with `N=C(N)NCCCC[C@@H]1NC(=O)CCSSC[C@@H](C(N)=O)NC(=O)[C@@H]2CCCN2C(=O)[C@H](Cc2c[nH]c3ccccc23)NC(=O)[C@H](CC(=O)O)NC(=O)CNC1=O` [eptifibatide] the figure was 8.08% (inactive); with `NNCCc1ccccc1` [phenelzine], -0.85% (inactive); with `O=C(Nc1ccc(C(O)(C(F)(F)F)C(F)(F)F)cc1)c1ccc(C(F)(F)F)cc1`, 1.24% (inactive). For the compound `Cc1ccc(Oc2ccccc2-c2csc(N=C3NCCCN3)n2)c(C)c1` [abafungin], the “inhibition” value was 1.5% (inactive). The same measure, in the same setting: with `Nc1c(S(=O)(=O)O)cc(Nc2cccc3ccccc23)c2c1C(=O)c1ccccc1C2=O` the figure was -0.72% (inactive); with `Nc1ccc(S(=O)(=O)Nc2ccccn2)cc1` [sulfapyridine], 0.08% (inactive). The same measure, in the same setting: with `C[C@H](Cc1ccc(OCC(=O)O)cc1)NC[C@H](O)c1cccc(Cl)c1` the figure was 0.79% (inactive); with `c1ccc(CNCc2ccc(CN3CCCNCCNCCCNCC3)cc2)nc1`, 1.15% (inactive); with `NC1=N[C@@](c2cccc(-c3cncnc3)c2)(c2ccnc(C(F)F)c2)c2cccc(F)c21`, -1.06% (inactive). As to `CN(CCOP(=O)(O)O)C(=N)N` [creatinol-phosphate], the “inhibition” value is 2.42% (inactive). Take `CCOc1ccc(-c2nc(-c3cccc4c3CCC4NCCO)no2)cc1OCC` (stereo not given): the “inhibition” value was 0.67% (inactive). The same measure, in the same setting: with `O=C(Oc1ccc(Br)cc1)N1CCN2CCC1CC2` the figure was 1.31% (inactive). On to `CC[C@H](C)n1cc(C)c2c(C(=O)NCc3c(C)cc(C)[nH]c3=O)cc(-c3ccc(N4CCNCC4)nc3)cc21`, for which the “inhibition” value is 2.76% (inactive).

Turning to `CCCCCCCN(CC)CCC[C@@H](O)c1ccc(NS(C)(=O)=O)cc1` (racemic) [ibutilide], the “inhibition” value was -2.14% (inactive).

On to `Cc1ccc(Cl)c(Nc2ccccc2C(=O)O)c1Cl` [meclofenamic-acid], for which the “inhibition” value is 1.04% (inactive). `COC(F)(F)C(Cl)Cl` [methoxyflurane]: the “inhibition” value was 5.27% (inactive). Turning to `O=P(O)(O)CN(CCN(CP(=O)(O)O)CP(=O)(O)O)CP(=O)(O)O`, the “inhibition” value was 0.56% (inactive).

As for `O=C(NCCCNc1nc(Nc2cccc(NC(=O)N3CCCC3)c2)ncc1I)c1cccs1`, the “inhibition” value is -0.75% (inactive). The same measure, in the same setting: with `C=C1CC[C@H](O)C/C1=C/C=C1\CCC[C@]2(C)[C@@H]([C@H](C)CCCC(C)(C)O)CC[C@@H]12` [calcifediol] the figure was -2.15% (inactive); with `C#Cc1cccc(Nc2ncnc3cc(OCCOC)c(OCCO)cc23)c1`, -0.66% (inactive); with `O=C(O)c1ccc2c(c1)nc(Nc1cccc(Cl)c1)c1ccncc12`, 0.18% (inactive).

On to `CCCCCCCCCCCCCCCC(=O)OC(CC(=O)[O-])C[N+](C)(C)C` (stereo not given) [palmitoylcarnitine], for which the “inhibition” value was 0.65% (inactive). On the same count and under the same terms, with `CNc1ncc2cc(-c3cc(NC(=O)NCCC(C)(C)C)c(F)cc3C)c(C)nc2n1` the figure was 1.85% (inactive); with `Cc1ccc(OCCSc2ncccn2)c(Br)c1`, -1.79% (inactive).

On to `NC(=O)c1ccc[n+]([C@@H]2O[C@H](COP(=O)([O-])OP(=O)(O)OC[C@H]3O[C@@H](n4cnc5c(N)ncnc54)[C@H](O)[C@@H]3O)[C@@H](O)[C@H]2O)c1` [nadide], for which the “inhibition” value is -2.65% (inactive). Same read-out and setting: with `CCN1CCN(C(=O)Cc2ccc(Nc3ncc(F)c(Nc4ccc(C(=O)Nc5ccccc5Cl)cc4)n3)cc2)CC1` [aurora-a-inhibitor-i] the figure was -0.73% (inactive). `N[C@@H](CS)C(=O)O` [L-cysteine]: the “inhibition” value is -1.19% (inactive).

`COc1cc(Br)c(Nc2nc(-c3c(C)nc4ncccn34)cs2)c(Br)c1`: the “inhibition” value is 0.45% (inactive). On the same count and under the same terms, with `Cc1nc(Nc2ncc(C(=O)Nc3c(C)cccc3Cl)s2)cc(N2CCN(CCO)CC2)n1` [dasatinib] the figure was -1.86% (inactive); with `Cc1cc(O)c2c(c1)C(=O)c1cccc(O)c1C2=O` [chrysophanic-acid], 0.87% (inactive); with `CC(=O)NC[C@H]1CN(c2ccc(N3CCOCC3)c(F)c2)C(=O)O1` [linezolid], 4.06% (inactive). Still for that read-out and setting: with `c1coc(-c2nnc3sc(C4CCCCC4)nn23)c1` [cardionogen-1] the figure was -0.13% (inactive). As for `O=C1NC(=O)c2c1c1c3ccccc3n3c1c1c2c2ccccc2n1C1CCC3O1`, the “inhibition” value was 2.27% (inactive).

(Values after the supplement of paper PMC13380429.)
